In the library only some 1.6% were active in any assay of this set; here they are far more common.
A1 inh = inhibitors of the anti-apoptotic protein A1, read as caspase activation; hit rate 0.066% among 330,000; MEF A1-2A-BIM cells, Caspase-Glo 3/7 luminescence, 3 h; percent of clofoctol response, vehicle zero; caspase activation, % (no concentration beside the values);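 active means over half of replicate activation scores above 10%, or exactly half above 10 with the replicate mean above 10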
DYRK1A inh = inhibitors of rat Dyrk1A kinase. Q63470. ADP-Glo luminescence, NFATc1 peptide. inhibition, % at 12.5 µM. hit rate 0.43% among 310,000; in the data active means inhibition above about 50%
dFosB activator = activators of mouse delta FosB homodimer; P13346; purified delta FosB, TAMRA-CDK5 oligo fluorescence polarization; percent of positive-control signal above neutral wells; activation, % at 25 µM; hit rate 0.99% among 340,000; AID 493131;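 active means mean activation above about 17%, with every replicate also reaching it, limit read from the data, passing the limit was not always enough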
Target sequence (P13346 whole entry, looked up): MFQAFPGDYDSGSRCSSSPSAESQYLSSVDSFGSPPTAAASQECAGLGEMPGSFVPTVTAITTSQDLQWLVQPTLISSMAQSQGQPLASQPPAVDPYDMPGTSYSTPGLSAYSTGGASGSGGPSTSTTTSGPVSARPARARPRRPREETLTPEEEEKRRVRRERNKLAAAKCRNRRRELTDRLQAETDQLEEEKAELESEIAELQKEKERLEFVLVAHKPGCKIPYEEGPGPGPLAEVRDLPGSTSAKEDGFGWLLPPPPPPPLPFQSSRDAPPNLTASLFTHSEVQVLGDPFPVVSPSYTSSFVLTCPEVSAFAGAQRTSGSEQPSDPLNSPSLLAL
B2AR ag = activates human beta-2 adrenergic receptor causing internalization. response, % (concentration not given with the values). Am2.2-beta2AR cells, FAP receptor internalization, flow cytometry. hit rate 0.43% among 340,000. AID 504454;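 active means response above a set limit, near 3 SD of response in nonfluorescent compounds, cut at about 42% in these data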
Numbers stand for hits.

How did COc1ccc(N=C2S/C(=C\c3ccc(Cl)c([N+](=O)[O-])c3)C(=O)N2CCN(C)C)cc1 do in these assays?
A1 inh: inactive; DYRK1A inh: inactive; dFosB activator: 23; B2AR ag: inactive

How did CN(C)CCN1C(=O)c2cccc3cc([N+](=O)[O-])cc(c23)C1=O do in these assays?
DYRK1A inh: inactive; dFosB activator: 49; B2AR ag: inactive

How did C[C@H](NC(=O)c1[nH]cnc1C(=O)Nc1ccc(CNC(=O)OC(C)(C)C)cc1)C(=O)OCc1ccccc1 do in these assays?
A1 inh: inactive; DYRK1A inh: inactive; dFosB activator: inactive; B2AR ag: 48

Results for COc1ccc2cc(C)c3nnc(SCC(=O)Nc4nc(-c5ccc(F)cc5)cs4)n3c2c1 ?
A1 inh: 16; DYRK1A inh: inactive; dFosB activator: inactive; B2AR ag: inactive

What do the screens show for `CCOC(=O)N1CCN(S(=O)(=O)c2ccc(C(=O)N(CCCN(C)C)c3nc4c(F)cc(F)cc4s3)cc2)CC1`?
A1 inh: inactive; DYRK1A inh: inactive; dFosB activator: inactive; B2AR ag: inactive

How did O=C(CN1C(=O)NC(Cc2c[nH]c3ccccc23)C1=O)NCC(F)(F)F (stereo not drawn) do in these assays?
A1 inh: inactive; DYRK1A inh: inactive; dFosB activator: inactive; B2AR ag: inactive

What do the screens show for `Cc1c(C#N)c2ccccc2n1CC(=O)NC(C)c1ccccc1` (stereo not drawn)?
A1 inh: inactive; DYRK1A inh: inactive; dFosB activator: inactive; B2AR ag: inactive

Results for NC(=O)c1cc2cc(Br)ccc2oc1=NCc1ccccc1 ?
A1 inh: inconclusive; DYRK1A inh: inactive; dFosB activator: inactive; B2AR ag: inactive

What do the screens show for `Cc1ccc2cc(/C=C/C(=O)c3ccco3)c(Cl)nc2c1`?
A1 inh: inactive; B2AR ag: 56

How did Cc1ccccc1NC(=O)COC(=O)/C=C/c1cn(-c2ccccc2)nc1-c1cccnc1 do in these assays?
A1 inh: inactive; DYRK1A inh: inactive; dFosB activator: inactive; B2AR ag: inactive

Results for Cc1cc(C)n(-c2nc(-n3nc(C)cc3C)c3c4c(sc3n2)COC(C)(C)C4)n1 ?
A1 inh: inactive

What do the screens show for `Cc1ccc(NC(=O)Cn2cc(C=O)c3ccccc32)cc1C`?
A1 inh: inactive; DYRK1A inh: inactive; dFosB activator: 20; B2AR ag: inactive

Results for CCc1cccc(NC(=O)C2CCN(S(=O)(=O)c3ccc4c(c3)NC(=O)CO4)CC2)c1 ?
A1 inh: 9.7; DYRK1A inh: inactive; dFosB activator: inactive; B2AR ag: inactive

What do the screens show for `O=C(Nc1ccc(F)cc1)Nc1ccc(N2CCOCC2)c2nonc12`?
A1 inh: inactive; DYRK1A inh: inactive; dFosB activator: inactive; B2AR ag: inactive

How did CN(C)c1ccc(CN(C(=O)c2ccccc2Br)C2CCS(=O)(=O)C2)cc1 (stereo not drawn) do in these assays?
A1 inh: inactive; DYRK1A inh: inactive; dFosB activator: inactive; B2AR ag: inactive

How did O=C(O)/C=C/C(=O)c1ccc2c(c1)CCc1ccccc1-2 do in these assays?
A1 inh: inactive; DYRK1A inh: inactive; dFosB activator: inactive; B2AR ag: 96

How did O=C1NC(=S)S/C1=C\c1ccc(SCc2ccco2)o1 do in these assays?
A1 inh: inactive; DYRK1A inh: 73; dFosB activator: inactive; B2AR ag: inactive

How did COc1cc2cccc(OC)c(=O)c2c(O)c1OC do in these assays?
A1 inh: inactive; DYRK1A inh: inactive; dFosB activator: inactive; B2AR ag: inactive

What do the screens show for `Nc1cc(=O)[nH]c(SCC(=O)c2ccc(O)cc2O)n1`?
A1 inh: inactive; DYRK1A inh: inactive; dFosB activator: inactive; B2AR ag: inactive

How did Cc1cccc(C)c1NC(=O)CN(C)S(=O)(=O)c1ccc(-c2ccc(=O)[nH]n2)s1 do in these assays?
A1 inh: inactive; DYRK1A inh: inactive; dFosB activator: inactive; B2AR ag: inactive

What do the screens show for `Cc1cc(C)cc(NC(=O)/C(C#N)=C/c2cn(CC(=O)NCc3ccco3)c3ccccc23)c1`?
A1 inh: 17; DYRK1A inh: inactive; dFosB activator: 33; B2AR ag: inactive

How did Cc1cc(C)c(NC(=O)Cn2nnc(C(=O)Nc3ccc(F)cc3F)c2N)c(C)c1 do in these assays?
A1 inh: inactive; DYRK1A inh: inactive; dFosB activator: 25; B2AR ag: inactive

Results for CC1=N/C(=C/c2cc(Br)cc(Br)c2O)C(=O)O1 ?
A1 inh: inactive; DYRK1A inh: inactive; dFosB activator: inactive; B2AR ag: inactive

What do the screens show for `COCCn1nnnc1C(c1ccccc1)N1CCN(C(=O)c2ccco2)CC1` (stereo not drawn)?
A1 inh: inactive; DYRK1A inh: inactive; dFosB activator: inactive; B2AR ag: inactive

What do the screens show for `NC(=O)Cn1c(O)c(N=NC(=O)CNC(=O)/C=C/c2ccccc2)c2ccccc21`?
A1 inh: inactive; DYRK1A inh: inactive; dFosB activator: 18; B2AR ag: inactive

How did CCc1ccc(NC(=O)NNC(=O)c2ccc3ccccc3c2O)cc1 do in these assays?
A1 inh: inactive; DYRK1A inh: inactive; dFosB activator: inactive; B2AR ag: inactive

What do the screens show for `CCOC(=O)[C@@H]1[C@H]2COc3ccc(Br)cc3[C@H]2N2C(=O)N(c3ccc(Cl)cc3)C(=O)[C@]12C`?
A1 inh: inconclusive; DYRK1A inh: inactive; dFosB activator: inactive; B2AR ag: inactive

How did CC(=O)Oc1cc2cccc(OC(C)=O)c(=O)c2c(OC(C)=O)c1OC(C)=O do in these assays?
A1 inh: inactive; DYRK1A inh: 64; dFosB activator: inactive; B2AR ag: inactive

Results for CSCCC(NC(=O)c1ccccc1Cl)C(=O)OCC(=O)N1CCCC1=O (stereo not drawn) ?
A1 inh: inactive; DYRK1A inh: inactive; dFosB activator: inactive; B2AR ag: inactive

Results for COc1ccc(-c2nn(-c3ccccc3)cc2/C=N/NC(=O)c2ccc(Br)o2)cc1 ?
A1 inh: inactive; DYRK1A inh: inactive; dFosB activator: inactive; B2AR ag: 60.9

How did COc1ccc(-c2ccc3c(c2)S(=O)(=O)c2cccc(C(=O)NCc4cccc(OC(F)(F)F)c4)c2C3=O)cc1OC do in these assays?
A1 inh: 39; DYRK1A inh: inactive; dFosB activator: inactive; B2AR ag: inactive

Results for Cc1[nH]c2ccccc2c1/C=N/Nc1nc(Nc2ccccc2)nc(N2CCOCC2)n1 ?
A1 inh: inactive; DYRK1A inh: inactive; dFosB activator: 23; B2AR ag: inactive

How did N#Cc1cccc(NC(=O)Cn2cnc(S(=O)(=O)N3CCCC3)c2)c1 do in these assays?
A1 inh: inactive; DYRK1A inh: inactive; dFosB activator: inactive; B2AR ag: inactive

Results for CN(C)CCNC(=O)c1cccc2nc3c(ccc4ccccc43)nc12 ?
DYRK1A inh: inactive; dFosB activator: 72.7; B2AR ag: inactive

What do the screens show for `COc1ccc(CC(=O)Nc2cccc(-c3nnc(-c4ccco4)o3)c2)cc1`?
A1 inh: inactive; DYRK1A inh: inactive; dFosB activator: 67; B2AR ag: inactive

How did COc1ccc(C)c2sc(N(CCCN(C)C)C(=O)c3ccc(S(=O)(=O)N4CCc5ccccc5C4)cc3)nc12 do in these assays?
A1 inh: inactive; DYRK1A inh: inactive; dFosB activator: 69.7; B2AR ag: 51.5

What do the screens show for `CCN(C(=O)c1ccc(NC(C)=O)cc1)c1ccccc1`?
A1 inh: inactive; DYRK1A inh: inactive; dFosB activator: inactive; B2AR ag: inactive

Results for Cn1cc(C(=O)c2ccc(Cl)cc2Cl)cc1C(=O)N/N=C(\N)COc1ccc(Cl)cc1 ?
A1 inh: inactive; DYRK1A inh: inactive; dFosB activator: inactive; B2AR ag: 90

Results for CN1/C(=C\C=C(C#N)C#N)C(C)(C)c2ccccc21 ?
A1 inh: inactive; DYRK1A inh: inactive; dFosB activator: 113; B2AR ag: inactive
